# SARS 3CLpro inh: SARS-CoV 3CLpro protease inhibition. P0C6X7. recombinant SARS-CoV 3CLpro, quenched FRET peptide cleavage. inhibition, % at 6 µM. 290,000 compounds, 0.14% hits. AID 1706; in the data active = inhibition above about 12%
# CCHF vOTU inh: blocks the CCHF virus ovarian tumor domain protease; CCHFV vOTU protease, Pep-AMC fluorescence; inhibition, % at 11.5 µM; 370,000 compounds, 0.55% hits; AID 651958; in the data active = inhibition above about 30%; note: 0% = vehicle wells with enzyme and 100% = no enzyme wells
# Autofluor counter: compound fluorescence in toxin protease inhibitor counterscreen | fluorescence intensity (concentration not given with the values) | compound autofluorescence counterscreen, microsphere flow cytometry; hits give high values | 360,000 compounds, 3.1% hits; in the data active = fluorescence intensity above about 16000; inconclusive = no clear call, values can overlap the other calls
# BoNT-F LC inh: blocks Botulinum neurotoxin F light chain protease | Multiplex microsphere protease cleavage assay, flow cytometry | inhibition, % at 10 µM | 360,000 compounds, 0.22% hits | AID 588497; in the data active = inhibition above about 35%, passing the limit was not always enough; inconclusive = no clear call, values can overlap the other calls; note: plate controls were buffer without enzyme for full effect and enzyme alone for no effect
# Anthrax LF inh2: anthrax lethal factor protease inhibition; AID 588501; multiplex microsphere protease cleavage assay, LF; inhibition, % at 10 µM; 360,000 compounds, 0.12% hits; note: plate controls were buffer without enzyme for full effect and enzyme alone for no effect
# BoNT-A LC inh2: blocks Botulinum neurotoxin A light chain protease; multiplex microsphere protease substrate cleavage, flow cytometry; inhibition, % at 10 µM; 360,000 compounds, 0.17% hits; note: plate controls were buffer without enzyme for full effect and enzyme alone for no effect
# An asterisk follows results filed as active; ? = inconclusive; nt = no result given. This is a sample that favours compounds with a hit; in the whole collection about 3.9% have one here. Cut-off read from the data, not from the text of the source, unless noted: active = inhibition above about 30%; inconclusive = no clear call, values can overlap the other calls; inactive = below that.
SMILES,SARS 3CLpro inh,CCHF vOTU inh,Autofluor counter,BoNT-F LC inh,Anthrax LF inh2,BoNT-A LC inh2
CCOC(=O)c1cc(-c2ccc(OC)cc2F)nc2c1c(C)nn2CCC#N,4,-7,25362*,-5,-4,?
O=C(Nc1nc(-c2ccccc2)c(C(=O)c2ccccc2)s1)c1ccc(S(=O)(=O)N2CCCC2)cc1,3,3,2627,-10,-4,0
CC(=O)N(c1cccc(C(F)(F)F)c1)c1nc(/C=C/C(=O)O)cs1,1,5,4330,-2,-1,-1
Cc1ccc(NC(=O)c2ccccc2)s1,-2,7,24292*,-8,-2,-2
O=C(c1cccs1)N(C(=O)c1cccs1)c1ccc(Br)cn1,-1,2,22230*,1,0,2
CN(C)C(=C(C#N)C#N)N1CCN(c2ccc(Cl)cc2)CC1,2,4,4303,1,5,0
O=C(c1cc2ccccc2oc1=O)N1CCOCC1,-1,-10,3762,0,-6,0
CCc1sc(C(=O)N2CCN(S(C)(=O)=O)CC2)cc1Br,4,nt,23583*,0,0,-2
COc1ccc(NC(=S)N2CCN(C(=O)c3ccco3)CC2)cc1OC,0,-1,4860,-5,0,-2
CC(/C=C/c1ccccc1)=N\Nc1nc(-c2ccccc2)cs1,-5,3,24306*,-4,-3,-3
CCC(C)NC(=O)c1c(N)n(CCCOC)c2nc3ccccc3nc12 (stereo not drawn),-2,14,17608*,6,-12,8
CCOC(=O)c1cc(CC)sc1NC(=O)c1cc([N+](=O)[O-])ccc1N1CCOCC1,1,-6,8418,4,-11,1
Cc1ccc(NC(=O)CN(C)C(=O)CSc2nc(C)cs2)cc1,0,-14,3159,-1,-6,-1
O=C(Nc1cccc(Oc2ccccc2)c1)c1ccc(-n2cncn2)c2ccoc12,nt,0,3868,-1,5,0
CC(=O)NC(c1cccc(F)c1)c1nc(-c2cccc(C(C)C)c2)cs1 (stereo not drawn),nt,16,3860,-4,-4,-1
Cc1ccc(/C(C#N)=C\c2ccc(N3CCOCC3)o2)cc1,5,-14,10448,-11,-4,-2
S=C(Nc1ccccc1)Nc1ccc(OCc2ccccc2)cc1,4,6,19054*,4,-6,?
Cc1cc(NC(=O)c2cccc(S(=O)(=O)N3CCCCCC3)c2)no1,1,14,17368*,-5,-1,-2
Cc1onc(-c2ccccc2)c1C(=O)Nc1sc2c(c1C(N)=O)CCC2,-2,-14,8435,-14,-8,1
CC(=O)c1ccc(NC(=O)CSc2nc(C)cc(C)c2C(N)=O)cc1,1,9,5125,2,-5,-1
Cc1onc(-c2c(F)cccc2Cl)c1C(=O)Nc1sc2c(c1C(N)=O)CCC2,-5,1,16903*,-2,-3,-1
COc1ccccc1-c1nnc(SC(C)C(=O)NCC2CCCO2)n1C (stereo not drawn),nt,-6,7033,-13,-1,-2
COC(=O)c1cc(OC)c(OC)cc1NC(=O)Nc1ccccc1OC,-2,-8,23051*,-1,-2,1
O=C(O)CCCc1nc(-c2ccccc2)no1,-2,-2,16634*,-2,-3,0
CN(Cc1cn(-c2ccccc2)nc1-c1ccc(Cl)cc1)C(=O)CCC(=O)O,-3,-5,1941,0,1,0
SMILES,SARS 3CLpro inh,CCHF vOTU inh,Autofluor counter,BoNT-F LC inh,Anthrax LF inh2,BoNT-A LC inh2
C/C=C(\C)C(=O)O[C@@H]([C@H](O)c1cc2ccc(=O)oc2cc1OC)C(C)(C)O,nt,-17,3864,-8,-2,-1
Cc1ccc(C(=O)NC2CCN(S(=O)(=O)c3ccccc3)CC2)cc1,-1,12,3657,-3,1,0
CCc1ccc(OCC(=O)OCC(=O)NCCNC(=O)COC(=O)COc2ccc(CC)cc2)cc1,-1,2,4504,4,-2,0
Cc1ccc(NC(=O)CCc2ccc(S(=O)(=O)N3CCOCC3)cc2)c(C)c1,1,1,20854*,3,-8,?
COc1ccc(NC(=O)COC(=O)c2ccc(Cl)c(S(N)(=O)=O)c2)c([N+](=O)[O-])c1,-1,15,5673,-5,0,0
Clc1ccc(-c2nnc(-c3ccc(Br)o3)o2)c(Cl)c1,-3,-15,22190*,2,1,1
Cc1cccc(C)c1NC(=O)Cn1c(=O)n(CCCC(=O)NCc2ccco2)c(=O)c2sccc21,-3,-17,22217*,-7,0,-6
Cc1oc(C(=O)Nc2ccc(C(=O)O)cc2)cc1COc1ccccc1,6,-5,16440*,-3,-3,-1
COC(=O)[C@H](Cc1ccccc1)NC(=O)NCc1cccs1,1,2,19692*,14,2,10
OCC[C@@H]1C[C@@H](O)[C@H](O)[C@]2(Cc3ccccc3CO2)O1,2,-5,4061,-5,4,1
CCN=C1SC(CC(=O)NC2CCCCC2)C(=O)N1CC (stereo not drawn),-3,2,20571*,-3,0,?
CC(C)C(=O)c1cc2c(cc1NC(=O)c1ccccc1)OCCO2,2,-15,23685*,-3,-2,?
CCOC(=O)c1sc(=S)n(-c2cc(F)ccc2F)c1N,1,12,24008*,-5,-3,-1
Cc1sc(-c2ccccn2)nc1OC(=O)c1ccc(Cl)c(Cl)c1,2,28,23143*,-3,0,-1
COc1cccc(C(=O)Nc2cc([N+](=O)[O-])ccc2N2CCN(C)CC2)c1,4,-7,24311*,-9,-3,-4
CC1(C(=O)NS(=O)(=O)C2CC2)CCCN(C(=O)c2ccccc2OC(F)(F)F)C1 (stereo not drawn),nt,4,3829,0,2,0
O=C(COC(=O)c1cnccn1)c1ccc(Br)cc1,-2,1,3712,-10,-2,1
Cc1cc(NC(=O)CN2CCN(S(=O)(=O)c3ccc(Cl)cc3)CC2)no1,-4,-10,19724*,-1,0,0
COc1ccc(OC)c(NC=C2C(=O)OC(C)(C)OC2=O)c1,-4,3,2896,2,0,0
CC1(C)C2CC=C(CN3CCOCC3)C1C2 (stereo not drawn),-1,3,22704*,1,-1,1
CCCC(=O)Nc1cccc(NC(=O)c2ccc(C)c([N+](=O)[O-])c2)c1,3,16,23307*,0,-1,?
COC(=O)[C@]12C[C@H](CC(=O)NCc3ccc(C)o3)C(=O)N(Cc3ccccc3)C1=C[C@H](COCc1ccccc1)O[C@@H]2C,nt,7,nt,nt,nt,nt
CCN(CC)C(=O)CSc1nc2ccccc2c(=O)n1CC,0,7,2757,2,0,0

# Source: PubChem BioAssay
